The values that follow come from PubChem BioAssay.

The nature of experiment [1]: E. coli DRC41 culture turbidity changes, primary screen, E. coli filamentation inducer project, strain DRC41, OD650, 48 h (AID 1152).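 Further: E. coli MC1000 strain DRC41 lacking acrAB efflux pump and sulA.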 The note with it: E. coli DRC41 (acrAB sulA), higher = more signal, called active from +8 up or from −8 down.
The nature of experiment [2]: small-molecule binders of probe aLefty1, primary screen, biochemical, small-molecule microarray, 635/667 nm fluorescence (AID 1153).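 Further: score merges spot fluorescence with signal-to-noise ratio from the scanned slide images.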 The note with it: higher = more signal.
Experiment [3] is described as follows: PSAC antagonists in infected red cells, primary screen, cell-based, P. falciparum Indochina, OD700, 1 h (AID 1154). As to conditions: P. falciparum Indochina infected RBC osmotic lysis, higher = more signal, called active from +8 up or from −8 down.
The nature of experiment [4]: PSAC antagonists in infected red cells, primary screen, cell-based, P. falciparum Indochina, OD700, 2 h (AID 1155).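 Further: lysis reports solute entry through the parasite surface anion channel PSAC; channel blockers reduce lysis of infected cells.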 The note with it: P. falciparum Indochina infected erythrocytes, osmotic lysis OD700; higher = more signal, called active from +8 up or from −8 down.
The nature of experiment [5]: osmotic lysis modulators in infected erythrocytes, primary screen, PSAC antagonist project, cell-based, P. falciparum Indochina, OD700, 3 h (AID 1156). The note with it: higher = more signal, called active from +8 up or from −8 down.
Experiment [6] is described as follows: PSAC antagonists in infected red cells, primary screen, cell-based, P. falciparum Indochina, OD700, 18 h (AID 1157). The note with it: P. falciparum Indochina infected erythrocytes, osmotic lysis OD700, 18 h; higher = more signal, called active from +8 up or from −8 down.
Experiment [7] can be described thus: modulators of S6 phosphorylation in cells, primary screen, cell-based, A549, cytoblot, luminescence, serum-stimulated (AID 1158).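 Further: serum-stimulated A549 lung adenocarcinoma cells; signal is phosphorylated S6 detected by cytoblot immunostaining with HRP secondary.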 As to conditions: A549 phospho-S6 cytoblot, 5 h, higher = more signal.
For experiment [8], the target named is NADPH oxidase 2 (Homo sapiens) (UniProt P04839). Kind of experiment: NOX2-dependent H2O2 signal modulators, primary screen, NOX inhibitor project, cell-based, HEK293-NOX2, PMA-stimulated, Amplex Red fluorescence (AID 1159). Further: test concentration not given here. As to conditions: 45 min, higher = more signal, called active from +8 up or from −8 down.
NADPH oxidase 2 (Homo sapiens), sequence (P04839 whole entry, looked up): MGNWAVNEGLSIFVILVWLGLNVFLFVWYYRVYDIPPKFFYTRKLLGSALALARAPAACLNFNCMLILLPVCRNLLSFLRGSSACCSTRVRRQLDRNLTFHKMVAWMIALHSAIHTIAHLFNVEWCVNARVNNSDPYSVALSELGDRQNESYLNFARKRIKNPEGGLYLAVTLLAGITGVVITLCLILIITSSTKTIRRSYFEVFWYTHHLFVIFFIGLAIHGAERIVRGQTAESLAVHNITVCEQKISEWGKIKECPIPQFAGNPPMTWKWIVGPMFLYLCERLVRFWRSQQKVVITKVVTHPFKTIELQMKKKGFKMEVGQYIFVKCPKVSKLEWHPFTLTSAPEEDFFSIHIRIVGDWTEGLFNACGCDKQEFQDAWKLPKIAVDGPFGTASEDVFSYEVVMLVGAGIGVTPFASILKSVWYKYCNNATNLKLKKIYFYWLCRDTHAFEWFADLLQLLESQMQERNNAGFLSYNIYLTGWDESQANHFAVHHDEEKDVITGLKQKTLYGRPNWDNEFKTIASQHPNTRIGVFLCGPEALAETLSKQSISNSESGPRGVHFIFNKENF
In experiment [9] the target is NADPH oxidase 4 (Homo sapiens) (UniProt Q9NPH5). As to the kind of experiment: NOX4-dependent H2O2 signal modulators, primary screen, NOX inhibitor project, cell-based, HEK293-NOX4, tetracycline-induced, Amplex Red fluorescence (AID 1160). As to conditions: 45 min, higher = more signal, called active from +8 up or from −8 down.
NADPH oxidase 4 (Homo sapiens), sequence (Q9NPH5 whole entry, looked up): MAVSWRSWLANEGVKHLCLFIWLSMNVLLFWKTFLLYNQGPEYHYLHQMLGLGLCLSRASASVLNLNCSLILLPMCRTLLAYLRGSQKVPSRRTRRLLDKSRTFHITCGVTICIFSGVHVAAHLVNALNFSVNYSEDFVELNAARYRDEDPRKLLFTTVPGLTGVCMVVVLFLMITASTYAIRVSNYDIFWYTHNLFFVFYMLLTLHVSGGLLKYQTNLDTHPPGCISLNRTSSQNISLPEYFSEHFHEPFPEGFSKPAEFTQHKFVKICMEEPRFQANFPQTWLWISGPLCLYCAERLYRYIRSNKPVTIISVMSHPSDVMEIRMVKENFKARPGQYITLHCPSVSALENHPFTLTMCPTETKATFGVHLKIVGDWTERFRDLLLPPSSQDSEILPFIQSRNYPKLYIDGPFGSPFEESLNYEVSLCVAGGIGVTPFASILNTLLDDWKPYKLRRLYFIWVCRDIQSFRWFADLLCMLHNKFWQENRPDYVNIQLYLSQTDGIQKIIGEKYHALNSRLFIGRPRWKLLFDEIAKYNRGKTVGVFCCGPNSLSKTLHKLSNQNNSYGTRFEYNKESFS
For experiment [10], the target named is NADPH oxidase 5 (Homo sapiens) (UniProt Q96PH1). As to the kind of experiment: NOX5-dependent H2O2 signal modulators, primary screen, NOX inhibitor project, cell-based, HEK293-NOX5, Amplex Red fluorescence (AID 1161). As to conditions: HEK293-NOX5, ionomycin, 45 min, higher = more signal.
NADPH oxidase 5 (Homo sapiens), sequence (Q96PH1 whole entry, looked up): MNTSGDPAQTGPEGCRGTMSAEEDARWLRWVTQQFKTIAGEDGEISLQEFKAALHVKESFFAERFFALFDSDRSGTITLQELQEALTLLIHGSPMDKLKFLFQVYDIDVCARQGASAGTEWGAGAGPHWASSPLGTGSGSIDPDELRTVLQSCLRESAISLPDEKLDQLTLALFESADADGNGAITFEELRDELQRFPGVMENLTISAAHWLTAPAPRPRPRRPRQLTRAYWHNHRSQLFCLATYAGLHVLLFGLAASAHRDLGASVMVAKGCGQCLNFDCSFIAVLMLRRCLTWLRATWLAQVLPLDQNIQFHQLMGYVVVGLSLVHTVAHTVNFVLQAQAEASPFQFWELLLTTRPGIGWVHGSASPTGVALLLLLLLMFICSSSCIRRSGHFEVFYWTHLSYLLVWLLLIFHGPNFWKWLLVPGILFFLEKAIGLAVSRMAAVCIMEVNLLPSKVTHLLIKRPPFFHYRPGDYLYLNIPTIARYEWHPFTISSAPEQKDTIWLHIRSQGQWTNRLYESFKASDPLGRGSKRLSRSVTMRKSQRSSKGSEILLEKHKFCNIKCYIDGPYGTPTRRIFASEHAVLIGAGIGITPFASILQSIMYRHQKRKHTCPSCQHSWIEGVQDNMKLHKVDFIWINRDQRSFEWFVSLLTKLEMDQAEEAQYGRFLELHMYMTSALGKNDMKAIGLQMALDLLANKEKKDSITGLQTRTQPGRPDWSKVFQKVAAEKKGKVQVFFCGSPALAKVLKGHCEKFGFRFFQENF
A short description of experiment [11]: A549 cell viability effects, profiling panel, calcein-AM fluorescence, 48 h, basal (AID 1162). Further: test concentration not given here. As to conditions: higher = more signal.
The nature of experiment [12]: adipocyte viability effects, profiling panel, cell-based, 3T3-L1 adipocytes, calcein-AM fluorescence, 48 h, basal (AID 1163). Further: test concentration not given here. The note with it: 3T3-L1 adipocytes viability, higher = more signal.
A short description of experiment [13]: HepG2 cell viability effects, profiling panel, calcein-AM fluorescence, 48 h, basal (AID 1164). Further: test concentration not given here. The note with it: higher = more signal.
Experiment [14] in a line: MM1S cell viability effects, profiling panel, calcein-AM fluorescence, 48 h, basal (AID 1165).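 Further: viability of MM1S multiple myeloma cells under basal unstimulated conditions; test concentration not given here.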 The note with it: higher = more signal.
Experiment [15] is described as follows: basal RPMI8226 viability, no added stimulus, profiling panel, cell-based, calcein-AM fluorescence, 48 h, PK04 Diversity Set (AID 1166).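 Further: cells grown under basal conditions without added stimulus; test concentration not given here.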 As to conditions: RPMI8226 myeloma viability, higher = more signal.
The nature of experiment [16]: basal HepG2 mitochondrial membrane potential changes, profiling panel, cell-based, JC-1 fluorescence, 24 h, 100 nL compound (AID 1167). Further: test concentration not given here. The note with it: higher = more signal.
A short description of experiment [17]: basal 3T3-L1 adipocyte mitochondrial potential changes, profiling panel, cell-based, JC-1 fluorescence, 3T3-L1 adipocytes, 24 h, 100 nL compound (AID 1168). Further: test concentration not given here. The note with it: JC-1 mitochondrial fluorescence, higher = more signal, called active from +8 up or from −8 down.
The nature of experiment [18]: basal RPMI8226 mitochondrial membrane potential changes, profiling panel, cell-based, JC-1 fluorescence, 24 h, 100 nL compound (AID 1169). Further: test concentration not given here. As to conditions: RPMI8226 myeloma, JC-1 mitochondrial potential fluorescence, higher = more signal.
Experiment [19] is described as follows: basal MM1S mitochondrial membrane potential changes, profiling panel, cell-based, JC-1 fluorescence, 24 h, 100 nL compound (AID 1170). Further: test concentration not given here. As to conditions: higher = more signal.
Experiment [20] in a line: A549 lung cancer cell viability effects, profiling panel, resazurin fluorescence, 24 h, PK04 Diversity Set (AID 1171). Further: test concentration not given here. The note with it: higher = more signal, called active from +8 up or from −8 down. (Alamar Blue is a resazurin reagent that responds to reducing activity.)

Calls of active or inactive are those of the source.

As to `Cc1ccc(S[C@]2(C(=O)NCc3ccccc3)CC(=O)N(Cc3ccccc3)[C@@H]2c2ccc(CO)cc2)cc1`, the z-score in experiment [1] was -1.24 (inactive); in [3] it was 1.27 (inactive); in [4], 0.115 (inactive); in experiment [5] it was -0.376 (inactive); in experiment [6], -0.234 (inactive); in experiment [7], 0.0768. The z-score in [8] is -1.51 (inactive); in [9], 0.494 (inactive); in experiment [10] it was -0.189; in experiment [11], 0.778; in [12] it was 0.147; in [13], 0.0772. The z-score in [14] was -0.195; in [15], -0.615; in experiment [16] it was -0.452; in experiment [17], 0.645 (inactive); in experiment [18] it was 0.0195; in experiment [19], -0.172. Also, the z-score in experiment [20] was -0.114 (inactive). The compound further returned a composite z-score in experiment [2] of -0.188.
Take `CC(C)(C)OC(=O)CC[C@@]1(C(=O)O)N=C(c2ccc(OCCCO)cc2)O[C@@H]1c1ccccc1N=[N+]=[N-]`: the z-score in experiment [1] is 0.592 (inactive); in experiment [3], 31.5 (active); in [4], 28.4 (active); in experiment [5], 1.79 (inactive); in [6], 7.51 (inactive); in [7] it was -0.342. The z-score in experiment [8] is -0.0442 (inactive); in [9] it was 1.69 (inactive); in experiment [10], 0.907; in experiment [11], 0.188; in experiment [12], -0.364; in experiment [13] it was 0.218. Also, the z-score in experiment [14] was -0.0694; in experiment [15], -0.385; in experiment [16], -2.88; in experiment [17] it was -1.08 (inactive); in experiment [18], -0.759; in experiment [19], -1.12. In experiment [20], the z-score was 0.0421 (inactive). In addition, in [2], the composite z-score amounted to 0.266.
Consider `CS(=O)(=O)CCOC(=O)C1=CC(c2ccc(CO)cc2)=CC(C2CC2)N(Cc2cc3c(cc2Br)OCO3)C=C1C(=O)OCCS(C)(=O)=O` (stereo not given), for which the z-score was -1.9 (inactive) in experiment [1]; 17.2 (active) in experiment [3]; 3.22 (inactive) in [4]; 0.904 (inactive) in experiment [5]; 1.29 (inactive) in [6]; 0.376 in experiment [7]. For the same compound, the z-score in experiment [8] is -1.77 (inactive); in [9] it was -0.749 (inactive); in experiment [10], -2.03; in experiment [11], -0.261; in experiment [12] it was -0.14; in experiment [13], 1.04. Besides, the z-score was -2.68 in [14]; -2.41 in experiment [15]; 2.99 in experiment [16]; 0.253 (inactive) in experiment [17]; -0.787 in experiment [18]; -1.8 in experiment [19]. Further, the z-score in experiment [20] was -1.14 (inactive). Moreover, the composite z-score in experiment [2] stood at 0.199.
In the case of `CCOC(=O)C[C@H]1[C@H](OC(=O)Cc2ccc3c(c2)OCO3)[C@@H](NC(=O)C2CCCCC2)c2cc(OCCCO)ccc2N1C(=O)Cc1ccc(OC)cc1`, the z-score is 2.31 (inactive) in [1]; 5.77 (inactive) in experiment [3]; -0.54 (inactive) in [4]; -1.21 (inactive) in experiment [5]; -0.911 (inactive) in experiment [6]; 1.97 in [7]. The z-score was -0.00495 (inactive) in experiment [8]; 1.07 (inactive) in experiment [9]; 0.297 in [10]; 0.746 in experiment [11]; 0.433 in experiment [12]; 1.08 in [13]. The z-score in experiment [14] is 0.747; in [15] it was 0.664; in experiment [16], 2.39; in [17] it was 0.0143 (inactive); in experiment [18], -0.0561; in experiment [19] it was -0.784. For the same compound, the z-score in experiment [20] was -0.247 (inactive). The compound also yielded a composite z-score in experiment [2] of 0.405.
`COCCCNC(=O)[C@@]1(CCC(=O)OC(C)(C)C)N=C(c2ccc(OCCCO)cc2)O[C@H]1c1ccccc1CN=[N+]=[N-]`: the z-score was 0.369 (inactive) in [1]; 23.2 (active) in experiment [3]; 4.71 (inactive) in experiment [4]; 1.35 (inactive) in experiment [5]; 0.883 (inactive) in [6]; 0.0769 in experiment [7]. The z-score in experiment [8] is 1.95 (inactive); in [9], 2.2 (inactive); in [10], 2.48; in experiment [11] it was 0.463; in [12], 0.892; in experiment [13], -0.244. The z-score in experiment [14] was 0.153; in experiment [15], -0.853; in experiment [16] it was 0.88; in experiment [17] it was -0.736 (inactive); in [18], 0.665; in experiment [19], 0.5. The z-score in experiment [20] is 0.155 (inactive). In addition, the composite z-score in [2] was 0.428.
Consider `COCCCNC(=O)[C@@]1(c2ccc([N+](=O)[O-])cc2)CC(=O)N(CC23CC4CC(CC(C4)C2)C3)[C@@H]1c1ccc(CO)cc1`, for which the z-score is 0.697 (inactive) in experiment [1]; 4.55 (inactive) in [3]; 0.958 (inactive) in experiment [4]; 1.47 (inactive) in experiment [5]; 0.888 (inactive) in [6]; 0.0694 in experiment [7]. The z-score was -0.237 (inactive) in [8]; -1.44 (inactive) in experiment [9]; -1.74 in [10]; -0.995 in [11]; 0.109 in [12]; 0.198 in experiment [13]. Also, the z-score in experiment [14] is -1.93; in experiment [15], -2.42; in experiment [16], 0.461; in experiment [17] it was -0.381 (inactive); in experiment [18] it was 0.0554; in [19] it was -0.784. Moreover, the z-score in experiment [20] was -0.968 (inactive). The composite z-score in experiment [2] was 0.616.
As to `Cc1ccc(S[C@]2(C(=O)NC3CC3)CC(=O)N(C3CCCCC3)[C@@H]2c2ccc(CO)cc2I)cc1`, the z-score in experiment [1] was 0.639 (inactive); in experiment [3] it was 6.07 (inactive); in experiment [4] it was 0.898 (inactive); in experiment [5], -0.0504 (inactive); in [6], 0.427 (inactive); in [7] it was -0.208. Also, the z-score in experiment [8] was 0.655 (inactive); in [9], -0.194 (inactive); in [10] it was 1.38; in [11] it was 1.07; in experiment [12] it was -0.07; in experiment [13], 1.12. For the same compound, the z-score in [14] was -2.5; in experiment [15], -1.7; in experiment [16], 1.62; in experiment [17], 0.124 (inactive); in experiment [18], -0.558; in experiment [19], -1.2. In addition, the z-score in [20] was -0.0731 (inactive). In [2], this compound showed a composite z-score of 0.112.
